We go through seven compounds from PubChem BioAssay (NCATS).

For assay [1], the target named is Lysosomal acid glucosylceramidase (Homo sapiens) (UniProt P04062). In words: Glucocerebrosidase-p2 (AID 348; in the data active = potency below about 10 µM; note: potency is the fitted concentration of half-maximal effect). The note with it: purified GBA, blue fluorogenic substrate, 40 min. An outline of the steps:
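Normal human glucocerebrosidase (0.2 nM) with blue fluorogenic substrate (80 uM final) in citrate/phosphate pH 5.9 with 10mM sodium taurocholate, 0.01% tween-20; 40 min RT, NaOH/glycine stop; fluorescence Ex 365/Em 440; AC50 from a titration from 0.6 nM upwards.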

The nature of assay [2]: AP1 Signaling Pathway (AID 357). Note: % is set by controls: 0 for no effect and ±100 for the full control effect. The note with it: ME-180 AP-1-bla reporter, EGF-induced, beta-lactamase ratio, 5 h; at 7.69 µM (top of the series) unless noted. An outline of the steps: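 AP-1-bla ME-180 cells, Opti-MEM + 0.5% dialyzed FBS, plated overnight 37 °C. Cpd titration + EC50 EGF, 5 h 37 °C. CCF4 2.5 h RT; ex 405, em 460/530 ratio → %activity, AC50.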
Assay [3] deals with Cytochrome P450 1A2 (Homo sapiens) (UniProt P05177). Nature of the assay: p450-cyp1a2 (AID 410; calls by dose curve; note: potency is the fitted concentration of half-maximal effect). The note with it: recombinant CYP1A2, luciferin-ME demethylation, luminescence; series mostly up to 57 µM. An outline of the steps:
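20nM CYP1A2, 100uM Luciferin-ME (=Km), 100mM KPO4; cpd 10 min RT; +NADPH regen, 60 min RT; stop/detect 20 min; luminescence. Normalized to furafylline 57 uM = full inhibition.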

A short description of assay [4]: Stat Signaling Pathway (AID 446).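 Note: ME-180 cervical cancer cells given 40 pM IL-6 alongside compound; SIE-controlled beta-lactamase reporter measured as 460/530 nm FRET emission ratio; % is set by controls: 0 for no effect and ±100 for the full control effect.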 To be noted: ME-180 (cervical carcinoma) SIE beta-lactamase reporter, IL-6 stimulated, 5 h; at 7.69 µM (top of the series) unless noted. An outline of the steps:
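FRET read-out (405 nm excitation, 460/530 nm emission) of a beta-lactamase reporter under a STAT-inducible element in ME-180 cervical carcinoma cells. Cells with compound receive 40 pM IL-6 for 5 h. Values are normalised to AC90 stimulation and AC90 JAK-inhibitor controls.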

For assay [5], the target named is Glucocorticoid receptor (Homo sapiens) (UniProt P04150). Nature of the assay: GR-EFC Redistribution (AID 451; calls by dose curve; note: potency is the fitted concentration of half-maximal effect). The note with it: CHO-K1 GR-EFC translocation, beta-gal luminescence, 2 h. In short, it runs like this:
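CHO-K1 cells stably expressing nuclear-localized β-gal enzyme acceptor and GR fused C-terminally to the enzyme donor fragment; ligand-driven nuclear translocation restores β-gal by complementation. Compounds titrated up to 46 uM final, 2 h at 37 °C; luminescence read.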

For assay [6], the target named is Mitogen-activated protein kinase 10 (Mus musculus) (UniProt Q61831). In words: JNK3 AlphaScreen Assay (AID 530).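 Note: kinase came from lysate of stimulated human HepG2 cells; signal reports phosphorylation of biotinylated GST-cJun 1-79 at Ser73 with 10 µM ATP; % is set by controls: 0 for no effect and ±100 for the full control effect.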 To be noted: JNK3 lysate, c-Jun phosphorylation; series mostly up to 57.1 µM. An outline of the steps:
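Biotinylated GST-cJun(1-79) served as substrate for JNK3 in HepG2 lysates stimulated with IL-1beta and TNF-alpha. ATP was 10 uM final, pH 7.6. Ser73 phosphorylation was quantified by AlphaScreen (680 nm excitation).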
For orientation: Alpha assays give light when donor and acceptor beads are brought close together.

For assay [7], the target named is 3',5'-cyclic-AMP phosphodiesterase 4B (Homo sapiens) (UniProt Q07343). Nature of the assay: qHTS Assay for Inhibitors of PDE-IV (AID 607; active = well fitted activation curve with a large enough effect in the main read-out, with a control signal flat, not every such curve was filed as active; note: % of control where 0% means no effect). The note with it: HEK293 ACTOne CNG channel cells, membrane potential fluorescence; series mostly up to 22.9 µM. In short, it runs like this: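 Cell-based read-out of cAMP via a modified cyclic nucleotide-gated channel and membrane potential dye (535/590 nm) in HEK293 cells expressing PDE4 endogenously. Compounds tested up to 22.9 uM final; 100 uM RO 20-1724 reference.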
3',5'-cyclic-AMP phosphodiesterase 4B (Homo sapiens), sequence (Q07343 whole entry, looked up): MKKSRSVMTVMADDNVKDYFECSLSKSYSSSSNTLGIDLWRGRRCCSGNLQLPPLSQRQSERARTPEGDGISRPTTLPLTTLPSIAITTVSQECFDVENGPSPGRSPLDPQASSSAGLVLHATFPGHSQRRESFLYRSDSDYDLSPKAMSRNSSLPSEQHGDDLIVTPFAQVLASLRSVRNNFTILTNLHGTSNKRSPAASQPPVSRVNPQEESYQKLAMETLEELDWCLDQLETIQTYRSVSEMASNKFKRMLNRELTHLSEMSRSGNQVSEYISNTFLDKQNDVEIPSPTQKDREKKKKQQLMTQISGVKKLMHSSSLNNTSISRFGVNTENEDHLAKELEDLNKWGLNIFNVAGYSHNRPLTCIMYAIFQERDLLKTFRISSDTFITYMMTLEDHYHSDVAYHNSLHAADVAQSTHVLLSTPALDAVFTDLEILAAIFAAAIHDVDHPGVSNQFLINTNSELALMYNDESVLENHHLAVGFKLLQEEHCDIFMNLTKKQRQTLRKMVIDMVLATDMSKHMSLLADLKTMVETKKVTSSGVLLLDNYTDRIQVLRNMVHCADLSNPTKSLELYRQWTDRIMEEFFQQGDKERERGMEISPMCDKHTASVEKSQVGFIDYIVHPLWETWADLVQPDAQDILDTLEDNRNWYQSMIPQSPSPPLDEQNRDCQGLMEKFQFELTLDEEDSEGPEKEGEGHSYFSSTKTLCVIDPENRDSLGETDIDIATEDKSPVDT

The target in assay [8] is Cytochrome P450 2D6 (Homo sapiens) (UniProt P10635). Nature of the assay: qHTS Assay for Inhibitors and Substrates of Cytochrome P450 2D6 (AID 891; active = well fitted curve in the direction sought with a large enough effect; an effect the other way counts as inactive or inconclusive; note: potency is the fitted concentration of half-maximal effect; nearly all actives have a fitted effect of over 60% in size). To be noted: recombinant CYP2D6, luciferin-ME EGE luminescence; series mostly up to 57.1 µM. In short, it runs like this: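 Luminescent read-out of luciferin formed by 5 nM human CYP2D6 demethylating 30 uM Luciferin-ME EGE (Km level) over 60 min at room temperature after NADPH regeneration addition. Data normalized to full inhibition by 1.43 uM quinidine.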
Cytochrome P450 2D6 (Homo sapiens), sequence (P10635 whole entry, looked up): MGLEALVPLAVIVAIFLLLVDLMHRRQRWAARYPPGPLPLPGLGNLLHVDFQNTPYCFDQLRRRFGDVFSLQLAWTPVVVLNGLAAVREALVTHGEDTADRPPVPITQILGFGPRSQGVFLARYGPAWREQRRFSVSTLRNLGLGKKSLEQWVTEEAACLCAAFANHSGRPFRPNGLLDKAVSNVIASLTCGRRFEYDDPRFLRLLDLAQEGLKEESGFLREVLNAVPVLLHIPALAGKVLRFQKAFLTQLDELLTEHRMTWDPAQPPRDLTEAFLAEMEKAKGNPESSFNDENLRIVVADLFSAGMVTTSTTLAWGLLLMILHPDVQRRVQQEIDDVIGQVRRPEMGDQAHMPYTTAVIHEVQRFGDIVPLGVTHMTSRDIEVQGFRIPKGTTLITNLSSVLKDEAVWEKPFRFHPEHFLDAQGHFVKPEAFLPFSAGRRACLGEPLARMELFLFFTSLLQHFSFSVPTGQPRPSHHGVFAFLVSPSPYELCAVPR
On the technique in general: Quantitative high-throughput screening tests each substance at several concentrations.

A short description of assay [9]: qHTS Assay for Lipid Storage Modulators (AID 1519; calls by dose curve). The note with it: Drosophila S3 cells, BODIPY lipid droplet/cell ratio, laser cytometry, cells loaded with oleic acid; for activity change, negative = inhibition: at 57.5 µM (top of the series). In short, it runs like this: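 Cells seeded at 5,000 per well were treated with compounds over a concentration series and loaded with oleic acid (400 uM, as added). Lipid droplet fluorescence (488 nm excitation, 500-530 nm channel) was read by laser-scanning cytometry and normalized to 20 uM Triacsin C.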

The nature of assay [10]: Primary qHTS for small molecule stabilizers of the endoplasmic reticulum resident proteome: Secreted ER Calcium Modulated Protein (SERCaMP) assay (AID 1508630; active = well fitted curve in the direction sought with a large enough effect; an effect the other way counts as inactive or inconclusive; note: % is set by controls: 0 for no effect and ±100 for the full control effect). The note with it: SH-SY5Y GLuc-SERCaMP (Gaussia luciferase released on ER calcium loss) secretion, thapsigargin, luminescence; series mostly up to 38.4 µM. An outline of the steps:
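The SH-SY5Y reporter protocol was run at 3 concentrations up to 38.3 uM (primary) or 11 concentrations (follow-up): 16 h compound, 100 nM thapsigargin for 4 h, then extracellular luciferase luminescence.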

For assay [11], the target named is Cytochrome P450 3A4 (Homo sapiens) (UniProt P08684). In words: qHTS Assay for Inhibitors and Substrates of Cytochrome P450 3A4 (AID 884; active = well fitted curve in the direction sought with a large enough effect; an effect the other way counts as inactive or inconclusive; note: % is set by controls: 0 for no effect and ±100 for the full control effect; nearly all actives have a fitted effect of over 50% in size). To be noted: recombinant CYP3A4, Luciferin-PPXE luminescence; series mostly up to 57.1 µM. An outline of the steps: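 Luminescent readout of luciferin produced by CYP3A4 (20 nM) dealkylation of Luciferin-PPXE, 25 uM (its KM). NADPH-driven reaction ran 60 min at RT after 10 min compound preincubation; data scaled to 57 uM ketoconazole as 100% inhibition.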
Cytochrome P450 3A4 (Homo sapiens), sequence (P08684 whole entry, looked up): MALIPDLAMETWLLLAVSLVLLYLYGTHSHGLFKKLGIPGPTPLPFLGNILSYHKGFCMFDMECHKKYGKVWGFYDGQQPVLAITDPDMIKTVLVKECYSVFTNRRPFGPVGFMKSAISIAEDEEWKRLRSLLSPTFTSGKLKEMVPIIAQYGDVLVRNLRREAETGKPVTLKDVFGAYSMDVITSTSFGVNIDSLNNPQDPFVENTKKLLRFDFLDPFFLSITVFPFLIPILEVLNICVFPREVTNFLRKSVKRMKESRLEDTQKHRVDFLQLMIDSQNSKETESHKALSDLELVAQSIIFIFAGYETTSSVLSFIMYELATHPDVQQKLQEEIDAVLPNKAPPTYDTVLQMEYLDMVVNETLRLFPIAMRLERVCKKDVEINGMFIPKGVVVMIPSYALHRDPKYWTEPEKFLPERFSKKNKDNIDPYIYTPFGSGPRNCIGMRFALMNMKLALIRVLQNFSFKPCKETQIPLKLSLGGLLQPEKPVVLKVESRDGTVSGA

Assay [12] has as its target Cytochrome P450 2C19 (Homo sapiens) (UniProt P33261). In words: qHTS Assay for Inhibitors and Substrates of Cytochrome P450 2C19 (AID 899; active = well fitted curve in the direction sought with a large enough effect; an effect the other way counts as inactive or inconclusive; note: potency is the fitted concentration of half-maximal effect; nearly all actives have a fitted effect of over 60% in size). To be noted: recombinant CYP2C19, luciferin-H EGE luminescence; series mostly up to 57.1 µM. An outline of the steps: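 In 50mM KPO4, the reaction held 5nM enzyme and KM-level (10uM) Luciferin-H EGE; it ran 60 min at 37C after NADPH regeneration and a 10 min compound preincubation. Luminescence values were scaled to 57uM ketoconazole as complete inhibition.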

Assay [13] has as its target Cytochrome P450 3A4 (Homo sapiens) (UniProt P08684). In words: qHTS Assay for Activators of Cytochrome P450 3A4 (AID 885; active = well fitted curve in the direction sought with a large enough effect; an effect the other way counts as inactive or inconclusive; note: nearly all actives have a fitted effect of over 65% in size). The note with it: recombinant CYP3A4, Luciferin-PPXE luminescence, 60 min; series mostly up to 57.1 µM. An outline of the steps:
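Luminescent readout of luciferin formed from 25 uM Luciferin-PPXE (KM level) by 20 nM CYP3A4 in 200 mM KPO4, with 60 min NADPH-driven reaction at room temperature after 10 min compound exposure. Ketoconazole (57 uM) defined 100% inhibition.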

A short description of assay [14]: NFAT Signaling Pathway (AID 444). The note with it: Jurkat NFAT-bla M1, carbachol, beta-lactamase ratio, 5 h; at 7.69 µM (top of the series) unless noted. An outline of the steps:
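Jurkat cells carrying an NFAT-driven β-lactamase reporter and co-transfected muscarinic M1 receptor were treated with compound plus carbachol (1 uM final, an EC50 level) for 5 h at 37 °C. CCF4 loading followed for 1 h at RT; 460/530 nm ratio gave %activity.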

In assay [15] the target is Glucocorticoid receptor (Homo sapiens) (UniProt P04150). Nature of the assay: GR-GFP Redistribution (AID 450;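 active = compounds whose dose series gives a full or clear partial fitted curve of increased nuclear translocation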; note: potency is the fitted concentration of half-maximal effect). The note with it: U2OS GR-GFP nuclear translocation, laser cytometry, 2 h.
Glucocorticoid receptor (Homo sapiens), sequence (P04150 whole entry, looked up, the tested form may be a part): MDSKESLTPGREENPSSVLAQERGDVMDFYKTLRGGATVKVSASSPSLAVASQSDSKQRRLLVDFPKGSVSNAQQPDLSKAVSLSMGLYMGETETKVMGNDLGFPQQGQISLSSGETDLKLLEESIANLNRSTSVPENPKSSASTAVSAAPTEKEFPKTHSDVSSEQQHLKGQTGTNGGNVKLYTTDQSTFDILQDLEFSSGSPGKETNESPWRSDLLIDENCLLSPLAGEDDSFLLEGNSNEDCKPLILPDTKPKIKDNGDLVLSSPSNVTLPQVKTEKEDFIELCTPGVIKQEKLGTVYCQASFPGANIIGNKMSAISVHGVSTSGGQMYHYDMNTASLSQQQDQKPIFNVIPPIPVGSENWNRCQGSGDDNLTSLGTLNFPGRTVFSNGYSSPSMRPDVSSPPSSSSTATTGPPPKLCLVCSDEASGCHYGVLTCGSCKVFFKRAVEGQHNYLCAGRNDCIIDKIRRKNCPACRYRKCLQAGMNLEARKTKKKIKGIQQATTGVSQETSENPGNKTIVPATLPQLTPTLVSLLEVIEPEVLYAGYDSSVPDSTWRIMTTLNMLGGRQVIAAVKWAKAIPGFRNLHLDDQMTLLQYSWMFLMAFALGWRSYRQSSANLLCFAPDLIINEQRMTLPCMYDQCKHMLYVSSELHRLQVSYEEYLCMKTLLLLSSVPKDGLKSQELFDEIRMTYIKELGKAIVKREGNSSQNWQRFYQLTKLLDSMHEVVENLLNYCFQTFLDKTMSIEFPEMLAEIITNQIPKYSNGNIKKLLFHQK
The mark [16] stands for this setting: measured here: cell count channel max response.
The mark [17] stands for this setting: measured here: lipid channel max response.

Structures are written as SMILES. Inconclusive results are not listed. The source made the active and inactive calls. Unless noted, calls come from the whole dose curve; as a rule, active = well fitted curve in either direction with a large enough effect (not every such curve was filed as active); inconclusive = small, poorly fitted or top-dose-only effect, or another doubt; inactive = flat fitted curve, though single readings scatter. Bounds are passed on as bounds.

Cytochrome P450 1A2 (Homo sapiens), sequence (P05177 whole entry, looked up): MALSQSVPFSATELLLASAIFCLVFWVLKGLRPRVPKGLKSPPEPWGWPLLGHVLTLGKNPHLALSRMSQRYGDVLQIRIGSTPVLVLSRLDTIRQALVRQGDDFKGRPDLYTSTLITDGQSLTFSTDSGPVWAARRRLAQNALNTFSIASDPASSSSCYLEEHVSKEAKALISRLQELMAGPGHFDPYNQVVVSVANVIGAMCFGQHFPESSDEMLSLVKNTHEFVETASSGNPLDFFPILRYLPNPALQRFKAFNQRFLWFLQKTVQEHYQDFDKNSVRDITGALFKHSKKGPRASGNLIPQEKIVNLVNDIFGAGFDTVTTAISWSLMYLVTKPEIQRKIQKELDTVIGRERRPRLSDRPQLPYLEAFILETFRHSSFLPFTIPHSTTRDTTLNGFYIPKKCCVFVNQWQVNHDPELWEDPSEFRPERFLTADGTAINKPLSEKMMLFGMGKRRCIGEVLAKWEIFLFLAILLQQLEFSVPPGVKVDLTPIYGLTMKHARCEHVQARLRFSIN
Lysosomal acid glucosylceramidase (Homo sapiens), sequence (P04062 whole entry, looked up): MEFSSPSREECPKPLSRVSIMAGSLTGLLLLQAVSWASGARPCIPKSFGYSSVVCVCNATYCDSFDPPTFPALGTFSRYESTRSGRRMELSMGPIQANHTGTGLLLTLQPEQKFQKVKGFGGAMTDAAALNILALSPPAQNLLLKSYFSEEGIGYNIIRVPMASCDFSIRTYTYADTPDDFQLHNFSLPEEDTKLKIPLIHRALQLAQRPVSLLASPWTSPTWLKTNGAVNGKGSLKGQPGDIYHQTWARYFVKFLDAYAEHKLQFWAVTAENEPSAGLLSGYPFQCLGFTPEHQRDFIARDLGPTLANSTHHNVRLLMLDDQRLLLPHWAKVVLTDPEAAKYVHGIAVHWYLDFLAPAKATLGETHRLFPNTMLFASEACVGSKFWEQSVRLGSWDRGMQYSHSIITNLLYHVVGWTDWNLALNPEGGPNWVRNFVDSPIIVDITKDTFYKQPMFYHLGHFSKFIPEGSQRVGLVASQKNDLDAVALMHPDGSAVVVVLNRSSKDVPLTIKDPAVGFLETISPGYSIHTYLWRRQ
Cytochrome P450 2C19 (Homo sapiens), sequence (P33261 whole entry, looked up): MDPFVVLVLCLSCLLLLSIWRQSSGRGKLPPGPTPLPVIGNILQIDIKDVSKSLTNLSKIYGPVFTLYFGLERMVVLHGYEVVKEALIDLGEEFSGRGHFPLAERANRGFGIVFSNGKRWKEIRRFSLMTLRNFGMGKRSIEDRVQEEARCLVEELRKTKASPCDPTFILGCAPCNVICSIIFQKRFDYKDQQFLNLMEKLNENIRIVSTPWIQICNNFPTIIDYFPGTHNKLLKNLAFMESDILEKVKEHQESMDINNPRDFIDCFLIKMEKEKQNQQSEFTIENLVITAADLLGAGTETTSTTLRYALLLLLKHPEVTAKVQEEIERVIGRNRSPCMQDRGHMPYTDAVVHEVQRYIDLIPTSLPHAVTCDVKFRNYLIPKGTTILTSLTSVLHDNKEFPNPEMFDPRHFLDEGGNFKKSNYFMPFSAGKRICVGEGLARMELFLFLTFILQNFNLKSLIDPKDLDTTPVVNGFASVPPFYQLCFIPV

Turning to `CC(C)CN1CCC2(CC1)CCN(C(=O)c1cccc(F)c1)CC2`, the Potency in [1] is > 11.4 µM (inactive); in [5], > 46 µM (inactive); in assay [8], 5.01 µM (active). In addition, the activity change, negative = inhibition in [2] was -11.3% (inactive); in assay [9], 0.839% (inactive). Also, the Potency entry in [3], in [6] and in assay [7] was “inactive” each time. Besides, in [4], the activity, negative = inhibition was 0.382% (inactive). For the same compound, the figures for the max response in assay [9] (setting [16]) and in assay [9] (setting [17]) were 1.53% and 2.51%, respectively. Also, the result in assay [10] was inactive.
For `N#Cc1ccc(CN2CC3(CCN(C(=O)c4cccc(F)c4)CC3)C2)cc1`, the Potency was > 11.4 µM (inactive) in [1], 3.98 µM (active) in assay [3], > 46 µM (inactive) in assay [5] and 2 µM (active) in assay [12]. Further, the activity change, negative = inhibition is 20.2% (inactive) in assay [2] and -2.25% (inactive) in assay [9]. Also, in assay [4], the activity, negative = inhibition is -1.68% (inactive). The Potency entry in assay [7] and in [11] was “inactive” throughout. Moreover, the values for the max response in assay [9] (setting [16]) and in [9] (setting [17]) were 2.82% and 3.31%, respectively. For the same compound, the outcome in assay [10] was inactive.
As for `COc1ccccc1CN1CC2(CCN(C(=O)c3ccncc3)CC2)C1`, the Potency in assay [1] was > 11.4 µM (inactive); in [5] it was > 46 µM (inactive); in [8], 0.794 µM (active). For the same compound, the figures for the activity change, negative = inhibition in [2] and in assay [9] were -0.483% (inactive) and -2.12% (inactive), respectively. Also, the Potency entry in [3], in assay [6], in assay [7] and in assay [13] was “inactive” each time. In addition, the activity, negative = inhibition in assay [4] was -1.82% (inactive). Also, the max response in assay [9] (setting [16]) is -19.5%; in assay [9] (setting [17]), -17.3%. Moreover, the result in [10] was inactive.
Regarding `Cn1cccc1C(=O)N1CCC[C@@]2(CCN(C(c3ccccc3)c3ccccc3)C2)C1`, the Potency in [1] was > 11.4 µM (inactive); in [3], 20 µM (active); in assay [5], > 46 µM (inactive). Also, the activity change, negative = inhibition is 0.163% (inactive) in assay [2] and 0.948% (inactive) in [9]. For the same compound, the activity, negative = inhibition in assay [4] is 9.39% (inactive). Moreover, the Potency entry in assay [6], in [7] and in assay [13] was “inactive” throughout. The results for the max response in assay [9] (setting [16]) and in assay [9] (setting [17]) were 10.5% and 14.1%, respectively. Further, the outcome in assay [10] was inactive.
Regarding `O=C(c1cccc(F)c1)N1CCC2(CC1)CN(c1ccncc1)C2`, the figures for the Potency in assay [1], in [5] and in assay [12] were > 11.4 µM (inactive), > 46 µM (inactive) and 3.16 µM (active), respectively. In addition, the activity change, negative = inhibition in [2] was -2.31% (inactive); in assay [9], -4.55% (inactive). In addition, the Potency entry in assay [3] and in assay [7] was “inactive” in each case. In addition, the activity, negative = inhibition in assay [4] was 1.58% (inactive). Besides, the values for the max response in assay [9] (setting [16]) and in assay [9] (setting [17]) were -24.1% and -26.4%, respectively. Moreover, the result in [10] was inactive.
`O=c1c(-c2cc(F)cc(F)c2)nc2cncnc2n1Cc1ccc(F)cc1`: the results for the Potency in assay [1], in [15] and in assay [5] were > 11.4 µM (inactive), > 9.22 µM (inactive) and > 46 µM (inactive), respectively. Moreover, the results for the activity change, negative = inhibition in assay [2], in [14] and in assay [9] were -2.14% (inactive), -15.1% (inactive) and -8.57% (inactive), respectively. Further, the activity, negative = inhibition in assay [4] is -0.133% (inactive). In addition, the Potency entry in assay [6], in assay [7] and in assay [13] was “inactive” throughout. The results for the max response in assay [9] (setting [16]) and in [9] (setting [17]) were -5.87% and -11%, respectively. Moreover, the result in [10] was inactive.
As to `CCNc1ncc2ncc(=O)n(C)c2n1`, the Potency is > 11.4 µM (inactive) in assay [1], > 9.22 µM (inactive) in assay [15] and > 46 µM (inactive) in [5]. Also, the activity change, negative = inhibition in [2] was 3.09% (inactive); in assay [14], -4.43% (inactive); in [9], 5.71% (inactive). The activity, negative = inhibition in assay [4] was -6.09% (inactive). Moreover, the Potency result in assay [6] and in [7] was “inactive” each time. Further, the max response in [9] (setting [16]) stood at 10.2%; in [9] (setting [17]), 17.6%. Moreover, the result in [10] was inactive.
